In PubChem BioAssay (Tox21):
Results filed as inconclusive are left out. Values without a mark were called inactive. Calls come from the whole dose curve.
% is set by controls: 0 for no effect and ±100 for the full control effect.

Assay: p53 small molecule agonists, cell-based qHTS assay with human liver microsomes (AID 1963577);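 note: p53 response element beta-lactamase reporter cells with liver microsomes plus NADPH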
Settings: HCT-116 p53RE-bla with human liver microsomes, ratio, 16 h; series mostly up to 66 µM; activation: at the top concentration
Outline: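 Compounds act here after metabolic activation: human liver microsomes and NADPH, both at 0.5 mg/mL final, were co-added to p53RE-bla cells. Incubation ran 16 h at 37 C, followed by LiveBLAzer detection.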
In the case of `CC(C)NCCCC1(C(N)=O)c2ccccc2-c2ccccc21`, the “activation” value is reported as 0.439% [at 30.3 µM]. In the case of `CC(C(=O)O)c1cccc(Oc2ccccc2)c1` (stereo not given), the “activation” value is reported as 3.52% [at 30.3 µM]. With `CC(C)=CCC[C@@](C)(O)[C@H]1CC=C(C)CC1` the “activation” value was 3.76% [at 30.3 µM]. Molecule `O=C(O)C[C@H](O)C[C@H](O)/C=C/c1c(C2CC2)nc2ccccc2c1-c1ccc(F)cc1` has an activation of -13.7% [at 13.5 µM]. In the case of `O=P(O)(O)OCC(O)CO` (stereo not given), the “activation” value is reported as 0.163% [at 30.3 µM]. With `COC(=O)[C@H]1[C@H]2C[C@@H]3c4[nH]c5cc(OC)ccc5c4CCN3C[C@H]2C[C@@H](OC(=O)COc2ccc(OC)cc2)[C@@H]1OC` the “activation” value was -9.5% [at 30.3 µM]. In the case of `Cc1ccc2c(Cl)cc(Cl)c(O)c2n1`, the “activation” value is reported as 0.537% [at 30.3 µM]. With `CCC(=O)OC(=O)CC` the “activation” value was -1.31%. With `O=C1c2ccccc2C(=O)N1CO` the “activation” value was 0.691%. With `C[N+]12CCC(CC1)C(OC(=O)C(O)(c1ccccc1)c1ccccc1)C2` (stereo not given) the “activation” value was 1.71% [at 30.3 µM]. With `Cc1cccc([N+](=O)[O-])c1C(=O)O` the “activation” value was 0.929%. In the case of `Nc1nc2c(ncn2COCCO)c(=O)[nH]1`, the “activation” value is reported as -2.24% [at 30.3 µM]. `C[N+]1(CC2COC(c3ccccc3)(c3ccccc3)O2)CCCCC1` (stereo not given) gave an activation of 0.35% [at 13.5 µM]. In the case of `Cc1ncc(CO)c(C=O)c1O`, the “activation” value is reported as -3.08% [at 30.3 µM]. With `CC(C)c1ccc(C#N)cc1` the “activation” value was 1.08%. For `CN(C)CCN1CCOCC1`, the “activation” value was 0.442%. In the case of `CCOC(=O)[C@H](C)O`, the “activation” value is reported as 1.34%. In the case of `CO[C@@]1(NC(=O)CSCC#N)C(=O)N2C(C(=O)O)=C(CSc3nnnn3C)CS[C@@H]21`, the “activation” value is reported as 0.652% [at 30.3 µM]. With `O=C(Nc1ccccc1)Nc1ccccc1` the “activation” value was 0.73%. For `O=C(O)c1ccc[n+]([O-])c1`, the “activation” value was -3.36% [at 30.3 µM]. Molecule `NC(Cc1ccc(Cl)cc1)C(=O)O` (stereo not given) has an activation of 1.9% [at 0.249 µM]. With `CCCCCCCCCCc1ccccc1` the “activation” value was -1.3%. In the case of `Cc1ccccc1N1C(=O)c2cc(S(N)(=O)=O)c(Cl)cc2NC1C` (stereo not given), the “activation” value is reported as -2.83% [at 30.3 µM]. With `NC1CCN(c2nc3c(cc2F)c(=O)c(C(=O)O)cn3-c2ccc(F)cc2F)C1` (stereo not given) the “activation” value was -1.26% [at 30.3 µM]. In the case of `CCOc1cc([N+](=O)[O-])c(OCC)cc1N1CCOCC1`, the “activation” value is reported as -0.448%. In the case of `CO[C@@H]1[C@H](OC(=O)/C=C/C=C/C=C/C=C/C(=O)O)CC[C@]2(CO2)[C@H]1[C@@]1(C)O[C@@H]1CC=C(C)C`, the “activation” value is reported as -5.03%. For `CN1C(=O)OC(C)(C)C1=O`, the “activation” value was 0.182%. In the case of `FC(F)(F)c1ccc(Cl)cc1Cl`, the “activation” value is reported as -2.85%. In the case of `O=C(CCC1CCN(Cc2ccccc2)CC1)c1ccc2c(c1)NCCCC2`, the “activation” value is reported as -6.35% [at 30.3 µM]. In the case of `Cn1c(=O)[nH]c2ncn(C)c2c1=O`, the “activation” value is reported as -2.52%. With `Nc1nc(Cl)nc2c1ncn2[C@@H]1O[C@H](CO)[C@@H](O)[C@@H]1F` the “activation” value was 18.8% [at 30.3 µM]. For `CC(C)(C)C1=CC(=O)C(C(C)(C)C)=CC1=O`, the “activation” value was -0.0656% [at 30.3 µM]. For `Cc1c(C(=O)NCCO)[n+](=O)c2ccccc2n1[O-]`, the “activation” value was 0.809% [at 30.3 µM]. In the case of `C=CC(C)(CCC=C(C)C)OC(=O)C(C)C` (stereo not given), the “activation” value is reported as -0.545%. For `CN1Cc2cc(C(=O)N3CCC(C4CCNCC4)CC3)ccc2N[C@@H](CC(=O)O)C1=O`, the “activation” value was 9.97% [at 30.3 µM]. In the case of `[O-][n+]1cccc(CO)c1`, the “activation” value is reported as -2.78% [at 30.3 µM]. With `Cc1cc(C(=O)O)ccc1[N+](=O)[O-]` the “activation” value was -1.05%. In the case of `CC(C)=CCC/C(C)=C/C=N/O`, the “activation” value is reported as -3.46%. In the case of `CC(=O)c1c(C)cc(C(C)(C)C)cc1C`, the “activation” value is reported as -1.79%. For `O=S1(=O)c2cccc3cccc(c23)N1CCCN1CCN(c2ccc(F)cc2)CC1`, the “activation” value was -6.79% [at 30.3 µM].
